A selection: hits, their analogues and other compounds. The true share with any hit is near 2.9%.
ZTA DNA inh: ZTA (EBV) inhibition in EBNA-1 counter-screen | ZTA-DNA binding, fluorescence polarization | 320,000 compounds, 0.15% hits | inhibition, % at 11 µM; in the data active means inhibition above about 33%
Target sequence (P03206 whole entry, looked up): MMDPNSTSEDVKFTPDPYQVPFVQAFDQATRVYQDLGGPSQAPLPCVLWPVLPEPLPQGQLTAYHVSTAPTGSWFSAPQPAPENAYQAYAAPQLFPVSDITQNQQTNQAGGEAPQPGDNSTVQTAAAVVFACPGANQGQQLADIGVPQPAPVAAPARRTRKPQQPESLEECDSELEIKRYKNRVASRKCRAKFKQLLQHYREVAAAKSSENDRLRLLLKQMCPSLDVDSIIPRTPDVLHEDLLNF
rCAG RNA binder: binds r(CAG) RNA repeats | r(CAG) RNA repeat, TO-PRO-1 dye displacement fluorescence | 370,000 compounds, 1.3% hits | AID 651821 | inhibition, % at 3 µM;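 active means inhibition above the plate cutoff, the mean of all test compounds on that plate plus 3 SD, cut at about 35% in these data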;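 further: 0% = DMSO alone and 100% = 100 µM mitoxantrone as full dye displacement; higher means more dye released from RNA so lower well fluorescence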
PAFAH2 inh: inhibitors of human PAFAH2 | recombinant PAFAH2, FP-rhodamine activity probe, fluorescence polarization | inhibition, % at 3.39 µM | 340,000 compounds, 0.99% hits | AID 492956;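 active means inhibition above the mean over all tested compounds plus 3 SD, cut at about 30% in these data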;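 further: inhibitors block probe labeling of enzyme so polarization drops; 0% = enzyme with DMSO and 100% = wells lacking PAFAH2 protein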
EBNA-1 inh: blocks EBNA-1 binding to DNA; inhibition, % at 14.8 µM; 300,000 compounds, 0.34% hits; EBNA-1 DNA binding, fluorescence polarization; AID 1950; in the data active means inhibition above about 28%
PAFAH1B2 FP inh: inhibitors of human PAFAH1B2; recombinant PAFAH1B2, FP-rhodamine activity probe, fluorescence polarization; inhibition, % at 3.39 µM; 340,000 compounds, 1.2% hits; AID 492953;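 active means inhibition above the mean of all tested compounds plus 3 SD, cut at about 24% in these data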;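 further: 0% = enzyme with DMSO and 100% = wells lacking PAFAH1B2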
PAFAH1B3 FP inh: blocks human PAF acetylhydrolase 1B catalytic subunit 3. AID 492972. Q15102. inhibition, % at 3.39 µM. 340,000 compounds, 0.28% hits. recombinant PAFAH1B3, FP-rhodamine probe, fluorescence polarization;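 active means inhibition above the screen-wide average of all tested compounds plus 3 SD, cut at about 25% in these data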;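 further: 0% = enzyme with DMSO only and 100% = wells lacking PAFAH1B3 protein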
Target sequence (Q15102 whole entry, looked up): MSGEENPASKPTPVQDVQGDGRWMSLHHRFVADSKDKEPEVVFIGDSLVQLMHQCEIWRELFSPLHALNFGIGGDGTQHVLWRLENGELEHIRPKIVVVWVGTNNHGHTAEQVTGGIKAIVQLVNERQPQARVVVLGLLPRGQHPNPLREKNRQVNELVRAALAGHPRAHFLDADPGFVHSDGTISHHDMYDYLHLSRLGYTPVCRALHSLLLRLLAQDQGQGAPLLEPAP
PAFAH2 FP conf: PAFAH2 (human) inhibition, confirmed; recombinant PAFAH2, FP-rhodamine activity probe, fluorescence polarization; inhibition, % at 3.39 µM; 2,300 compounds, 65% hits; shares compounds with PAFAH2 inh;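 active means mean inhibition over three repeats above a set limit taken from the earlier primary screen, cut at about 30% in these data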;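 further: inhibitor blocks binding of rhodamine activity probe so polarization falls; 0% = enzyme with DMSO and 100% = wells lacking PAFAH2 protein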
rCAG binder conf: r(CAG) RNA repeat binding, confirmation; shares compounds with rCAG RNA binder; TO-PRO-1 dye displacement fluorescence; inhibition, % at 3 µM; 4,300 compounds, 70% hits; AID 652065;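 active means inhibition above a per-plate cutoff, the mean inhibition of sample wells plus 3 SD, cut at about 35% in these data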;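 further: loss of TO-PRO-1 fluorescence as compound displaces dye from 1x1 AA loop RNA; 0% = DMSO only wells and 100% = 100 µM mitoxantrone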
dCAG dye counter: counter-screen for rCAG RNA binders: DNA CAG dye complex inhibitors. shares compounds with rCAG RNA binder. d(CAG) DNA oligo TO-PRO-1 dye displacement, fluorescence. inhibition, % at 3 µM. 4,300 compounds, 94% hits;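 active means inhibition above its plate's cutoff, the mean test-well inhibition plus 3 SD, cut at about 4.8% in these data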;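 further: 0% = DNA dye mix with DMSO and 100% = 100 µM mitoxantrone; hits displace the dye from DNA and so lower well fluorescence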
DNA CAG DR: disrupts DNA CAG TO-PRO-1 complex in dose response. shares compounds with rCAG RNA binder. DNA CAG/GTC duplex TO-PRO-1 dye displacement fluorescence. IC50, µM. 250 compounds, 20% hits; in the data active means IC50 below about 10 µM
* hit, by the source's call; i = inactive; nt = not tested or not shown.

SMILES	ZTA DNA inh	rCAG RNA binder	PAFAH2 inh	EBNA-1 inh	PAFAH1B2 FP inh	PAFAH1B3 FP inh	PAFAH2 FP conf	rCAG binder conf	dCAG dye counter	others
CCOC(=O)Cc1c(C)nc2c(-c3cccc(Br)c3)c[nH]n2c1=O	23	72*	33*	8	9	5	28	47*	15*
O=C(CSc1nnc(-c2ccco2)c(-c2ccco2)n1)Nc1ccccc1	20	60*	42*	1	2	10	11	28	15*
COc1cccc(/C=C(\C#N)c2nc3ccccc3[nH]2)c1OCC(=O)O	6	11	1	-6	3	5	nt	nt	nt
O=C(OCCC12CC3CC(CC(C3)C1)C2)c1ccc(NCc2cc(O)ccc2O)cc1	nt	36*	75*	nt	5	5	66*	27	11*
CC(C)Cc1csc(NC(=O)c2ccc(F)cc2)c1C(=O)O	-4	35*	37*	2	3	3	21	19	2
O=c1cc(C(F)(F)F)nc(SCc2cccc3ccccc23)[nH]1	8	69*	51*	5	9	3	31*	40*	10*
CCOC(=O)c1sc(N2C(=O)C(O)=C(C(=O)c3ccco3)C2c2cccc([N+](=O)[O-])c2)nc1C (stereo not drawn)	4	70*	42*	15	-2	6	30*	82*	50*
CC(=O)Nc1ccc(NC(=O)CSC2=NS(=O)(=O)c3cc(Cl)ccc3N2)cc1	-7	22	-4	8	0	2	nt	nt	nt
CC1=C(C#N)C(=O)NC(=O)/C1=C\c1ccc(-c2ccc(C)cc2[N+](=O)[O-])o1	nt	43*	35*	nt	13	14	8	73*	34*	DNA CAG DR=5.1*
O=S(=O)(Nc1cccc(-n2cnnn2)c1)c1ccccc1	5	4	2	2	3	6	nt	nt	nt
O=C1/C(=C/c2ccco2)SC(=S)N1c1cccnc1	nt	65*	32*	nt	7	14	18	55*	26*
CC(=O)Nc1cc(-c2ccoc2)cn2c(-c3ccccc3)cnc12	nt	24	nt	nt	nt	nt	nt	nt	nt
CCOc1ccc(S(=O)(=O)Nc2ccccc2C(=O)NCc2ccco2)cc1	-20	21	7	0	2	0	nt	nt	nt
CN1[C@H](Cc2ccccc2)COc2cc(N3CCSCC3)ccc2S1(=O)=O	nt	4	nt	nt	nt	nt	nt	nt	nt
COc1cccc(CC(=O)N2CCN(C(=O)C(=O)c3ccc(OC)c(OC)c3)CC2)c1	nt	0	nt	nt	nt	nt	nt	nt	nt
Cc1ccc(S(=O)(=O)N(CC(=O)Nc2ccccc2C(=O)O)c2cccc(Cl)c2C)cc1	16	78*	32*	9	10	-10	29	82*	52*
O=c1oc(-c2ccccc2NS(=O)(=O)c2ccc3ccccc3c2)nc2ccccc12	1	66*	36*	6	4	-20	40*	37*	12*
O=S1(=O)c2ccc(N3CC[C@H](O)C3)cc2O[C@@H]2CCN1C2	nt	2	nt	nt	nt	nt	nt	nt	nt
COC(=O)[C@]12C[C@H](CC(=O)N3CCCC3)C(=O)N(Cc3cccc4ccccc34)C1=C[C@H](C(C)C)O[C@@H]2C1CC1	nt	5	nt	nt	nt	nt	nt	nt	nt
Cc1ccc(C2CC(=O)N3CN(c4ccc(Br)cc4)CSC3=C2C#N)o1 (stereo not drawn)	-1	63*	32*	1	4	6	9	49*	18*
CC(C)C(=O)N(c1cc2sc(=O)oc2c2ccccc12)S(=O)(=O)c1cccs1	14	77*	32*	-5	3	10	26	48*	23*
Cc1ccc(S(=O)(=O)n2nc(OC(=O)c3cccc(F)c3)cc2N)cc1	-14	3	-3	-3	9	8	nt	nt	nt
CCOc1ccc(/C=C2\SC(=S)N(C(C(=O)O)c3ccccc3)C2=O)cc1OC (stereo not drawn)	6	14	2	4	3	5	nt	nt	nt
N#Cc1cccc(NC(=O)CSc2sc3c(O)cc(=O)[nH]c3c2C#N)c1	-7	47*	40*	4	15	13	-2	19	7.3*
COc1cc(/C=C(\C#N)C(=O)Nc2cccc(C(=O)O)c2)ccc1OCc1ccc(F)cc1	-2	20	-21	-7	6	1	nt	nt	nt
SMILES	ZTA DNA inh	rCAG RNA binder	PAFAH2 inh	EBNA-1 inh	PAFAH1B2 FP inh	PAFAH1B3 FP inh	PAFAH2 FP conf	rCAG binder conf	dCAG dye counter	others
O=C(NC1CCCCN(Cc2cccc(C(F)(F)F)c2)C1=O)c1ccc(COc2ccccc2)cc1 (stereo not drawn)	nt	1	nt	nt	nt	nt	nt	nt	nt
N#C/C(=C/c1ccccc1OCc1ccc(F)cc1)c1ccc(C(=O)O)cc1	8	32	0	18	10	8	nt	nt	nt
Cc1ccc(S(=O)(=O)/N=C2\C=C(NS(=O)(=O)c3ccccc3)C(=O)c3ccccc32)cc1	nt	40*	30*	nt	3	3	14	84*	51*
O=c1cc(-c2ccc(O)c(O)c2)oc2ccc3ccccc3c12	nt	41*	35*	nt	-2	6	47*	59*	28*
CN(C)S(=O)(=O)c1cccc(NC(=S)N/N=C/c2cc(Br)ccc2O)c1	0	46*	34*	-1	9	20	20	55*	21*
COc1ccc(/C=N/n2c(-c3n[nH]c4c3CCC4)n[nH]c2=S)cc1	-16	2	1	-4	1	6	nt	nt	nt
COc1cc(/C=C/C(=O)OCC(=O)Nc2ccc(S(=O)(=O)N3CCCC3)cc2)ccc1O	1	16	1	2	-6	6	nt	nt	nt
Cc1ccc(NC(=O)c2cc3ccccc3cc2O)cc1	-9	28	3	-13	5	5	nt	nt	nt
O=C1CN(C(=O)COC(=O)c2cccs2)c2ccccc2N1	-6	2	3	nt	2	0	nt	nt	nt
COc1ccc(Cn2ccc3ccc(-c4ccc5ccn(C(=O)c6ccccc6C)c5c4)cc32)cc1	nt	8	nt	nt	nt	nt	nt	nt	nt
O=C(CCN1CCN(C(=O)c2ccccc2)CC1)c1ccc(Br)cc1	-8	-1	3	-14	10	11	nt	nt	nt
COc1ccc(OC)c(/C=C2\SC(=S)N(C(C(=O)O)c3ccccc3)C2=O)c1 (stereo not drawn)	17	55*	32*	4	0	6	15	77*	44*
COc1cccc(/C=C2\SC(=S)N(C(Cc3ccccc3)C(=O)O)C2=O)c1 (stereo not drawn)	14	69*	33*	5	5	0	16	78*	31*	DNA CAG DR=i

Source: PubChem (The Scripps Research Institute Molecular Screening Center)
